Assay outcomes from PubChem.
TAR Tat displ: HIV-1 TAR-Tat binding disruption | HIV-1 TAR RNA, Tat peptide displacement FRET; hits give high values | z-score (no concentration beside the values) | 100,000 tested, 0.6% active | AID 1259389; active = z-score of 3 or more in at least 2 runs
CDC25B CDK2 inh: human CDC25B-CDK2/CyclinA binding inhibition; P30305+P24941; HTRF CDC25B-CDK2/CyclinA binding, anti-His/anti-Flag; hits give high values; z-score (no concentration beside the values); 94,000 tested, 0.72% active; AID 1259370; in the data active = z-score above about 3.2
Starred values were filed as active, the others as inactive; . = not tested or not shown. Sampled rows, rich in hits. Any-hit rate of the full collection: about 0.9%.

SMILES | TAR Tat displ | CDC25B CDK2 inh
NC(=O)CSc1nc2ccccc2c(=O)[nH]1 | 2 | -0.94
COc1cccc([C@@H]2Nc3ccc(C(=O)O)cc3[C@@H]3C=CC[C@@H]32)c1 | 14* | 2
COc1ccc(NC(=O)Cn2nc3c(cc2=O)CCC3)cc1Cl | 13* | 0.37
Nc1ncccc1NC(=O)CCC(=O)O | 0.11 | 14*
CCCN1CCN(c2cc(NCCCOCC)c3c4c(onc24)-c2ccccc2C3=O)CC1 | 6.3* | 1.9
CC1CCc2nn(CC(=O)Nc3cc(F)ccc3F)cc2C1 (centres undefined) | 0.82 | -1.1
N#CC1=C2SCN(c3ccccc3)CN2C(=O)CC1c1cccc(Br)c1 (centres undefined) | -3.3 | 6.9*
CN1CCc2c(sc3c2C(=O)NC(c2ccc(O)c(O)c2)N3)C1 (centres undefined) | 13* | -0.12
O=C(O)c1cc(N2C(=O)C3CCCCC3C2=O)ccc1Cl (centres undefined) | 1 | .
Brc1ccc2c(c1)CN(Cc1ccccc1)CO2 | 1.2 | -1.5
Cc1cc(O)c2c(c1)Cc1cccc(O)c1C2=O | 7.7* | .
CCn1c[n+](CC(O)COc2ccccc2)c2cc(C)c(C)cc21 (centres undefined) | 0.83 | 16*
Cc1csc2nc(CN(C)c3ccccc3)cc(=O)n12 | 4.5* | .
COc1cc2nc(N3CCN(C(=O)c4ccco4)CC3)nc(N)c2cc1OC | 2.2 | -1.4
COc1cc(OC)cc(C(=O)Nc2nc3c(s2)Cc2cc(OC)ccc2-3)c1 | -0.26 | -0.69
CCc1nn2c(=O)cc(COC(=O)COc3ccc(C)cc3)nc2s1 | 0.26 | .
CN(Cc1ccco1)S(=O)(=O)c1ccc2[nH]c3c(c2c1)CCCC3 | -4.7 | .
CC(=O)NS(=O)(=O)c1ccc(NC(=O)CCN2C(=O)/C(=C/c3ccccc3)SC2=S)cc1 | . | -2.5
Cc1ccc(CNC(=O)C2=Cc3sc(C)c(C)c3CS2)cc1 | 0.81 | .
Cc1cc(C)n2cc(CSc3nncc(-c4ccccc4)n3)nc2n1 | 0.48 | .
COc1cccc2c1Oc1ncccc1NC2 | 0.72 | 8.6*
O=C1c2ccccc2C(=O)c2c1ccc(C(=O)O)c2[N+](=O)[O-] | . | -0.12
Cc1cc(C)c(-c2c(NC3CCCC(C)C3C)c(=O)c2=O)cc1C (centres undefined) | 0.43 | .
O=C(O)CNc1cc(N2CCCC2)c2noc3c2c1C(=O)c1ccccc1-3 | -5.6 | 5.5*
CC1CCN(C(=O)CCc2nc3sc4c(c3c(=O)[nH]2)CCCC4)CC1 | 0.18 | .
SMILES | TAR Tat displ | CDC25B CDK2 inh
CC(=O)OCCOCn1cnc2c(=O)[nH]c(N)nc21 | 1.3 | 1.9
O=C(CC1(O)C(=O)N(Cc2ccccc2Cl)c2ccccc21)c1ccncc1 (centres undefined) | 0.63 | -0.95
CCN1C(=O)C(O)(c2c(C)[nH]c3ccccc23)c2cc(Br)ccc21 (centres undefined) | . | -0.56
C(=C\c1ccc2c(c1)OCO2)/C1=NN(c2ccccc2)C(c2ccc3c(c2)OCO3)C1 (centres undefined) | 0.32 | 16*
O=C(Oc1cc(O)cc2c1C[C@@H](OC(=O)c1cc(O)c(O)c(O)c1)[C@@H](c1cc(O)c(O)c(O)c1)O2)c1cc(O)c(O)c(O)c1 | 31* | .
O=C(O)c1cc(-c2ccc(O)c(O)c2)nc2n[nH]c(-c3ccccc3)c12 | 19* | -0.65
COC(=O)c1c(-c2ccco2)n[nH]c1C | . | -0.34
Cc1cc(C)nc(Nc2nc(-c3ccc(O)c(O)c3)cs2)n1 | 29* | 1.1
Cn1c(NCc2ccco2)nc2c1c(=O)n(Cc1ccccc1Cl)c(=O)n2C | -1.3 | -0.42
Cc1nn(C(C)C(=O)NCCc2c[nH]c3ccccc23)c(=O)c2c1sc1ccccc12 (centres undefined) | 2.5 | -1.7
CCc1cccc(C)c1Nc1nc(C)nc2c1CCC2 | -0.57 | -1.5
Cc1cc(NS(=O)(=O)NC(C)(C)C)no1 | . | -0.79
O=C(CC1C(=O)Nc2ccccc2N1S(=O)(=O)c1cccs1)Nc1cccc(Cl)c1 (centres undefined) | . | -0.95
COc1cc2nc(N3CCCN(C)CC3)nc(NC3CCN(Cc4ccccc4)CC3)c2cc1OC | 5.1* | 0.41
Cc1c(C(=O)O)sc2ncnc(Nc3ccc4c(c3)OCCO4)c12 | 25* | .
COc1ccc(C2CC(=O)Nc3nc(SCc4ccccc4)[nH]c(=O)c32)cc1Br (centres undefined) | 0.73 | -0.72
O=C(Nc1ccc2c(c1)nc1n2CCN(C2CCCCC2)C1)NC1CCCCC1 | -3 | -1.3
Clc1ccc(C2NCCc3c2[nH]c2ccccc32)cc1 (centres undefined) | 1.6 | -1.4
Fc1ccccc1-c1nc(-c2ccccn2)no1 | . | -1.2
CC(=O)OC[C@H]1O[C@@H](OCc2ccccc2)[C@H](OC(C)=O)[C@@H](OC(C)=O)[C@@H]1OC(C)=O | . | -0.63
CCOc1ccccc1CN(CCc1ccc2c(c1)OCO2)Cc1cccnc1 | . | -0.39
Cc1ccc(-c2csc(-c3ccccc3N)n2)cc1 | -2.7 | -1
CCn1c2ccccc2c2cc(CN3CCN(S(C)(=O)=O)CC3)ccc21 | 0 | 0.07
O=C1c2ccccc2-c2onc3c(N4CCN(CCO)CC4)cc(NCc4ccco4)c1c23 | -5.5 | 0.21
O=C(CSc1nccc2ccccc12)Nc1ccc(F)cc1 | . | -0.62
SMILES | TAR Tat displ | CDC25B CDK2 inh
CC(C)CN(CC(C)C)c1nnc(NC(=O)NCc2ccco2)s1 | 2.9 | -0.91
Cc1nc2cc(NCc3ccncc3)ccc2n1C | -0.77 | 14*
COc1ccc(OC)c(C2/C(=C(\O)c3ccccc3)C(=O)C(=O)N2c2cccnc2)c1 (centres undefined) | 1.9 | -3.8
Cc1csc(NC(=O)CN2C(=O)C(C)(C)c3ccccc32)n1 | 0.17 | .
Cc1c(C(=O)O)sc2ncnc(NCc3ccco3)c12 | 1.6 | .
Cc1ccc(CNC(=O)CC(C)CC2=NS(=O)(=O)c3ccccc3N2)o1 (centres undefined) | 0.5 | .
O=C(O)c1cnc[nH]1 | . | 3.9*
O=C(O)c1cc(=O)c(O)c2c(O)c(O)ccc2c1 | 25* | .
CC1CCCN(c2nn3c(=O)c(C(=O)N4CCN(c5ccccc5)CC4)cnc3s2)C1 (centres undefined) | -0.98 | .
Cc1c2c(=O)n(-c3nc4ccccc4s3)nc-2cc(O)n1CCc1c[nH]c2ccccc12 | 9.2* | 2
COc1ccc(S(=O)(=O)N2CCN(c3nc4ccccc4n4cccc34)CC2)cc1OC | 1.7 | -1.5
O=C(O)CSCC(=O)Nc1nc(SCc2ccc(Cl)cc2)n[nH]1 | . | 7*
O=C1C2C3C=CC(C3=C(c3ccccc3)c3ccccc3)C2C(=O)N1c1cccc2ccccc12 (centres undefined) | . | -3.1
O=C(Nc1ccccc1Br)Nc1c[nH]c(=O)[nH]c1=O | 0.08 | .
OC(CSc1cccs1)CN1CCN(C(c2ccccc2)c2ccccc2)CC1 (centres undefined) | . | 4.9
O=S(=O)(Nc1ccccc1F)c1ccc2c(c1)[C@H]1C=CC[C@H]1[C@@H](c1ccc(F)cc1)N2 | . | -1
O=C(NCCN1CCc2ccccc2C1)Nc1ccccc1F | -0.3 | -0.6
N#CC1=C2SCN(c3ccc(Br)cc3)CN2C(=O)CC1c1cccc(F)c1 (centres undefined) | -3 | 6.6*
COc1ccccc1/C=C/c1nn2c(-c3ccc(C)cc3)nnc2s1 | 1.3 | 2.4
